The source of these data is PubChem BioAssay (NCI).

Each structure is given as a SMILES string. The panel holds about 83,000 compounds, 20% with a hit somewhere; the sample as a whole holds those more often.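 Method: cells in 96-well plates; compound added at one concentration; 48 h incubation; percent growth measured; values under 10 scored active.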 Unmarked numbers belong to inactive results. Calls of active or inactive are those of the source.

The subject of the test is BT-549 breast. The test can be described thus: NCI-60 one-dose screen, 48 h (100 = growth as untreated, 0 = no growth, -100 = all killed). As to conditions: 10 µM unless noted.
Turning to `COC12C=C/C(=C(/C(=O)OCc3ccncn3)C(=O)CCCCCCCCC3(OC)C=C/C(=C(/C(=O)OCc4ccncn4)C(=O)CCCCCCCC1)O3)O2`, the growth was -27.1% (active).

As for `CN(/C(N)=N/N=C/c1c2ccccc2cc2ccccc12)C1CCCCC1`, the growth was 67.7%.

Turning to `Cn1cc(-c2csc(-c3c[nH]c4ccc(Br)cc34)n2)c2ccnc(Cl)c21`, the growth is 84.1%.

As for `COC(=O)c1nc(-c2ccc(C)cc2)oc1S(=O)(=O)c1cccc(OC)c1`, the growth is 70.6%.

For `CCCCn1c(=O)[nH]c(N)c([C@@H]2c3c([nH]c(=O)n(CCCC)c3=O)Oc3ccc4ccccc4c32)c1=O`, the growth was 46.9%.

As for `O=C(O)c1cn(C2CC2)c2cc(N3CCN(C(=O)N(c4ccccc4)c4nc(-c5ccccc5)cs4)CC3)c(F)cc2c1=O`, the growth was -13% (active).

Consider `CCC(C)(C)C(=O)O[C@H]1C[C@@H](C)C=C2C=C[C@H](C)[C@H](CC[C@@H]3CC(SCCN)CC(=O)O3)[C@H]21` (stereo partly drawn), for which the growth is 78.7%.

As for `COc1cc(OC)c(NC(=O)c2cc3ccccc3cc2O)cc1Cl`, the growth is -25.9% (active).

Turning to `O=C(Nc1cccc2ccccc12)NC1CC1`, the growth is 91.1%.

Regarding `COc1ccc(C(=O)c2cc3c(N)c(C(=O)Nc4ccc(C)cc4)sc3nc2C)cc1`, the growth is 46.5%.

Regarding `CCCCCCCCCCCCCCCCCCOc1ccccc1CC(=O)OCC[N+](C)(C)C`, the growth is 46.5%.

In the case of `C=CC[Se]C(=O)Cc1c(C)n(C(=O)c2ccc(Cl)cc2)c2ccc(OC)cc12`, the growth was 0.594% (active).

Regarding `Cc1cc(N2CCCCC2)cc(C)c1-c1csc(NC(=O)c2ccncc2)n1`, the growth is 57.6%.
